# Measured values taken from ChEMBL document CHEMBL1157539, “Thousands of chemical starting points for antimalarial lead identification” (Nature, 2010).
# What was measured:
# Assay type in all cases: functional
# [1] = tested on: Plasmodium falciparum; experiment: GSK_TCMDC: Inhibition of Plasmodium falciparum 3D7 in whole red blood cells, using parasite LDH activity as an index of growth. Test compounds present at 2uM
# [2] = tested on: Plasmodium falciparum; experiment: GSK_TCMDC: Inhibition of Plasmodium falciparum Dd2 in whole red blood cells, using parasite LDH activity as an index of growth. Test compounds present at 2uM
# [3] = tested on: HepG2; experiment: GSK_TCMDC: Percent inhibition of human HepG2 cell line. Test compounds present at 10uM.
SMILES,Inhibition [1] [%],Inhibition [2] [%],Inhibition [3] [%]
Cc1[nH]c2ccccc2c1C(=O)CSc1nn(-c2ccccc2)c(=S)s1,100,99,0
CCC(CN1C(=O)C(c2ccccc2)(c2ccccc2)N=C1N)c1ccccc1.O=CO (centres undefined),98,98,11
N=C(NCCCCCCNC(=N)NC(=N)c1ccc(Cl)cc1)NC(=N)c1ccc(Cl)cc1,98,99,10
COc1ccc2nccc([C@@H](O)CN3CCC(NC(=O)/C=C/c4cc([N+](=O)[O-])ccc4OC)CC3)c2c1,99,76,12
COc1ccc(CCNc2nc(N)c3cc(OC)c(OC)cc3n2)cc1.Cl,100,1,16
CC(C)CNCc1ccc(-c2cccc(CNC3CCN(Cc4ccccc4)CC3)c2)cc1.O=C(O)C(F)(F)F,100,100,34
O=C(/C=C/c1ccc(Cl)c(Cl)c1)NCCCCCN1CCC(NC(=O)Nc2cccc(F)c2)CC1,100,6,30
Cl.c1ccc(Oc2ccc(Nc3ccnc(Nc4ccc(OCCN5CCCCC5)cc4)n3)cc2)cc1,97,66,23
O=C(Nc1ccc(C(=O)N2CCN(CCN3CCN(c4cccc(C(F)(F)F)c4)CC3)CC2)cc1)c1ccc(C(F)(F)F)cc1,95,28,39
CCNc1cc(C(=O)N[C@@H](Cc2ccccc2)[C@H](O)CNC(C)C)cc(N2CC(c3ccccc3)CCS2(=O)=O)c1 (some centres undefined),98,99,0
Cc1cccc2nc(-c3ccc(-c4ccc(CNCCNC(=O)c5ccnn5C)cc4)cc3)[nH]c12.O=C(O)C(F)(F)F,100,98,29
O=C(Nc1ccc(Oc2ccccc2)cc1)N(Cc1ccc(-c2ccc(CN3CCNCC3)cc2)cc1)C1CCN(Cc2ccccc2)CC1.O=C(O)C(F)(F)F,100,73,31
COc1cc2nc(NCc3ccc(S(N)(=O)=O)cc3)nc(Nc3ccc(Oc4ccccc4)cc3)c2cc1OC,100,100,14
CCC(CC)CN1C(=O)C(c2ccccc2)(c2ccccc2)N=C1N.O=CO,97,81,14
COCCNCc1ccc(-c2cccc(CNC3CCN(Cc4ccccc4)CC3)c2)cc1.O=C(O)C(F)(F)F,100,100,30
COC(=O)c1ccc(C2OC3(C(=O)c4ccccc4C3=O)C(OC)=C2Cl)cc1C(C)=O (centres undefined),99,85,0
COc1ccc(C2N=C(N)N=C(N)N2c2ccc(Cl)cc2)cc1OC.Cl (centres undefined),85,4,4
O=C(NC1CCN(CCC[C@]2(c3ccc(Cl)c(Cl)c3)CCCN(C(=O)c3ccccc3)C2)CC1)c1ccc(F)cc1,90,68,52
COc1ccc(CNCCCCCCCNCc2ccc(Cl)c(Cl)c2)cc1Cl,90,18,27
CC(=O)Nc1ccc([N+](=O)[O-])c2c(Br)cccc12,100,0,0
Cc1ccc2[nH]cc(/C=C/C(=O)NC3CCC(CCN4CCc5ccc(C#N)cc5CC4)CC3)c2c1.Cl (centres undefined),93,49,11
CN(C)CCNC(=O)N1CCCN(c2ncnc3cc(-c4ccc(Cl)cc4)sc23)CC1.O=C(O)C(F)(F)F,98,21,41
Cc1ccc(N2C(N)=NC(N)=NC2(C)C)cc1Cl.Cl,90,77,66
C=CCc1cc(Cc2cnc(N)nc2N)c2ccc(C)nc2c1OC,96,0,11
O=S(=O)(c1ccc(NC(S)=NN=Cc2ccccn2)cc1)N1CCCCC1,98,56,43
COc1cccc(-c2csc(C(=O)NC3CCCCN(Cc4ccc(C(C)(C)C)cc4)C3)c2)c1.O=C(O)C(F)(F)F (centres undefined),97,66,9
Cc1nc(C(C)Nc2nncc(-c3ccc(Cl)cc3)n2)cs1 (centres undefined),91,55,0
O=C(/C=C/c1ccc(Cl)c(Cl)c1)NCCCCCN1CCC(NC(=O)Nc2cccc(Cl)c2F)CC1,100,30,75
